Screening data: PubChem, National Center for Advancing Translational Sciences (NCATS)
Pf Dd2 inh – Plasmodium falciparum Dd2 growth inhibition | P. falciparum Dd2 growth, SYBR Green, 72 h | Potency, µM (top dose mostly 28.9 µM), most hits filed as inhibitors | 120,000 compounds, 4.3% hits | AID 1347417; active means well fitted inhibition curve with a large enough effect; further: nearly all actives have a fitted effect of over 65% in size
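Infected erythrocytes (Dd2, 0.3% parasitemia, 2.5% hematocrit final) are added to compound in RPMI-1640/Albumax II medium, grown 72 h at 37C in low oxygen, then lysed with saponin/Triton-X containing SYBR Green and read by fluorescence.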
Hits are given with their value; . = inactive. The full list was thinned out, with hits kept by preference.

SMILES | Pf Dd2 inh
COc1ccc(NC(=O)CC2Nc3ccccc3NC2=O)cc1 (centres undefined) | .
C=CCC(=O)N1CCOC(CCCC(C)C)C1 (centres undefined) | .
O=[S+]1([O-])NC2(CCN(Cc3cccc4ccccc34)C2)CNc2ccccc21 (centres undefined) | .
COc1ccccc1-c1[nH]nc2ncc(CN(C)Cc3ccccc3)nc12 | .
COc1ccccc1OCC(=O)Nc1nc2c(s1)CC(C)CC2 (centres undefined) | .
CCCn1cc(-c2ccncc2)cc1C(=O)NC(C)c1ccc(OC)cc1 (centres undefined) | 7.9µM
COc1cccc(S(=O)(=O)N2CCC(CC(=O)NCc3ccccc3)C2)c1 (centres undefined) | .
O=C1CC2(CCN([S+](=O)([O-])c3cccc(C(F)(F)F)c3)CC2)Oc2cc(Cl)ccc21 | .
NCCc1cccc(CN2CCCC(COc3ccccc3F)C2)c1 (centres undefined) | 2µM
CC(=O)N[C@H]1CCN(CCC(=O)Nc2ccc(F)c(Cl)c2)C1 | .
O=C(N[C@@H]1CN[C@H](CO)C1)C1CC1 | .
CC(=O)N1Cc2ccccc2CC2(CCCCN2CC2CCOCC2)C1 (centres undefined) | .
CCOc1ccccc1CN1CCN(c2ccnc(N)n2)CC1CCO (centres undefined) | .
Cc1ccc(-c2nnc(Nc3cccc(C(F)(F)F)c3)c3ccccc23)cc1S(=O)(=O)N1CCOCC1 | 10µM
Cc1ccc(C(=O)Nc2ccc(-c3nnc4n3CCCC4)cc2)s1 | 5.62µM
CCNC(=O)c1coc(COc2ccc3c(c2)C(c2cccc(F)c2)N(C(=O)C(C)C)CC3)n1 (centres undefined) | 0.708µM
c1ccc(Cn2cc(CN3CCCC3)c(-c3ccc4c(c3)OCO4)n2)cc1 | 11.2µM
Cc1ccc(CSc2nc3ccccc3c3nc(CCn4c(C)nc5ccccc54)nn23)cc1 | .
Cc1ccc(NC(=O)N[C@@H]2C=C(C(=O)N[C@@H](Cc3ccc(O)cc3)C(N)=O)C[C@@H](O)[C@@H]2O)cc1 | .
O=C(O)C1=NOC2CN(Cc3ccc(F)cc3)CC12 (centres undefined) | .
Brc1ccc(CN2CCC(c3nc4ncccc4[nH]3)C2)cc1 (centres undefined) | .
COC(=O)c1ccc2nc(C[C@@H]3C[C@@H](C(C)C)[C@H](CNCc4ccc(OC)cc4O)C=C3C)[nH]c2c1 | .
c1cc(-c2ccnc3nc(C4CCCCC4)nn23)ccn1 | .
Cc1ccc(-c2cc3c(=O)n(CCNC(=O)c4ccc5c(c4)OCO5)ccn3n2)cc1C | .
COc1ccc(-c2ccc(NS(=O)(=O)c3ccccc3Cl)cc2)nn1 | 11.2µM
SMILES | Pf Dd2 inh
Cc1nnc([C@H]2CCN(Cc3ccccc3)C2)o1 | .
CCCCNC(=O)c1cc(NC(=O)CC)cc2nc(C)ccc12 | .
COC(=O)c1cc2sccc2n1Cc1ccc(F)cc1 | .
CN(C)CCC(=O)N1Cc2ccccc2CC2(CCCCN2CC2CCOCC2)C1 (centres undefined) | .
COc1ccc(C(=O)N2CCCCCCNC(=O)CC2)cc1F | .
COc1ccc(Cl)cc1NC(=O)CCC1CCCN(C(=O)CCCN2CCCC2=O)C1 (centres undefined) | .
CC1(C(=O)O)CCN(S(=O)(=O)c2ccccc2)CC1 | .
CCOc1ccccc1CNC(=O)c1cc2c(N3CCCC3)nc(C)cn2n1 | .
CCOC(=O)c1c(NC(=O)CSc2cn(CCNC(=O)c3ccc(OCC)cc3)c3ccccc23)sc2c1CCCC2 | .
COC1CCOC2(CCN(S(=O)(=O)c3ccccc3)CC2)C1 (centres undefined) | .
CN1C(=O)c2cccn2CC1CNC(=O)c1nccn1C (centres undefined) | .
Cc1c(Cl)cccc1NC(=O)N1CCC(Oc2ncccc2C(=O)N2CCOCC2)C1 (centres undefined) | .
O=C(c1cccc(Cl)c1)N1CCC(n2c(=O)[nH]c3ccccc32)CC1 | .
Cc1nn2c(c1-c1ccccc1C(C)C)N(Cc1cccc(C(=O)O)c1)CCC2 | 4.5µM
Cc1ccc(-c2noc([C@@H]3CCCN3C(=O)Cc3ccccc3Cl)n2)cc1 | .
COCCNC(=O)[C@H]1C[C@H](Oc2cccnc2)CN1C(=O)Cc1cccc(OC)c1 | .
CCCN(CCC)CCNC(=O)CN1C(=O)COc2ccc(S(=O)(=O)N3CCC(C)CC3)cc21 | 4.5µM
Cc1nc2c(c(-c3ccc(O)cc3)n1)CN(C(=O)c1ccccc1)CC2 | .
